Laboratory results: PubChem BioAssay AID651871 (Sanford-Burnham Center for Chemical Genomics, 2012)

What follows are compounds tested on HL-1 (assay: protection of cardiomyocytes from stress damage, SAR follow-up, cell-based, panel, H9c2 and HL-1, ATP luminescence, set 2 (AID 651871;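 also: cells exposed to stressor for 2 h before ATP readout; reference of the scale not given here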)). Details: H9c2/HL-1 cardiomyocytes, 2-deoxyglucose stress, with 2-deoxyglucose, run 6, at 79 µM (top of the series).
`COc1ccc2c(c1OC)C(=O)N1c3ccccc3C(=O)N(Cc3cccc(Cl)c3Cl)C21` (stereo not drawn) gave an activity (protection/inhibition) of -11.4%.
In the case of `COc1ccc2nc(-c3cc(OC)c(OC)c(OC)c3)cc(C(=O)NCC(=O)Nc3ccc(C(C)=O)cc3)c2c1`, the activity (protection/inhibition) is reported as 61.1%.
In the case of `CCOC(=O)c1cccc(NC(=O)CNC(=O)c2cc(-c3cc(OC)c(OC)c(OC)c3)nc3ccccc23)c1`, the activity (protection/inhibition) is reported as 74.8%.
